Hits are enriched below; roughly 2.3% of the tested compounds scored in any of these assays.
ID4 binder = ID4 (human) binding; P47928; small molecule microarray, Flag-ID4 binding, fluorescence F/B; calls only; 1.2% of 31,000 active; AID 624137; call rule not given here;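 further: a binder raises fluorescence above local background on the spot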
Target sequence (P47928 whole entry, looked up): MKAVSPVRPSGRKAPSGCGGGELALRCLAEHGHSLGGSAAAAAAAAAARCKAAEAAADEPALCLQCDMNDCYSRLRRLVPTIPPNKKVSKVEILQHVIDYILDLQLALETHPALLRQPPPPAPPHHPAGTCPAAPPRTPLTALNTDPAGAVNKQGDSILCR
p53 PUMA act = mutant p53 pathway reactivation; SW480 PUMA-promoter luciferase; activation, % at 9.98 µM; 1.5% of 28,000 active; in the data active means activation above about 52%; inconclusive means no clear call, values can overlap the other calls
Numbers stand for hits.

How did Cc1ccc(N(CC(=O)Nc2c(C)n(C)n(-c3ccccc3)c2=O)S(C)(=O)=O)cc1Cl do in these assays?
ID4 binder: active; p53 PUMA act: inactive

Results for O=C(CCCN1C(=O)c2ccccc2C1=O)Nc1ccc(Nc2ccccc2)cc1 ?
ID4 binder: inactive; p53 PUMA act: 55.4

What do the screens show for `O=C(OCc1cccc(C(=O)c2ccccc2)c1)c1ccc(-c2nnc(-c3ccccc3)o2)cc1`?
ID4 binder: inactive; p53 PUMA act: 71.3

How did O=C(NCCNC(=O)c1ccco1)c1ccco1 do in these assays?
ID4 binder: inactive; p53 PUMA act: inactive

Results for COc1cc2oc(-c3ccccc3)cc(=O)c2c(OC)c1OC ?
ID4 binder: inactive; p53 PUMA act: inactive

How did Cc1ccc(OCC(=O)Nc2cccc(C(=O)O)c2C)cc1 do in these assays?
ID4 binder: inactive; p53 PUMA act: 66.3

How did Cc1ccc(OCCCn2c(CO)nc3ccccc32)cc1 do in these assays?
ID4 binder: inactive; p53 PUMA act: 63.0

What do the screens show for `Cc1ccc(N2CC(C(=O)Nc3ccc(S(=O)(=O)NCC4CCCO4)cc3)CC2=O)cc1` (centres undefined)?
ID4 binder: active; p53 PUMA act: inactive

Results for O=C(COc1ccc(Cl)cc1Cl)Nc1ccc(-c2nc3ccccc3s2)c(O)c1 ?
ID4 binder: inactive; p53 PUMA act: inactive

How did COc1ccc(OC)c(NC(=O)Nc2cccc(Cn3cccn3)c2)c1 do in these assays?
ID4 binder: inactive; p53 PUMA act: inactive

How did CCc1nc(SCC(=O)Nc2ccc(Br)cc2)n[nH]1 do in these assays?
ID4 binder: inactive; p53 PUMA act: inactive

What do the screens show for `Cc1ccc(C)c(OCC(=O)Nc2cc(C(=O)O)cc(C(=O)O)c2)c1`?
ID4 binder: inactive; p53 PUMA act: inactive

How did O=C(CC(=O)c1ccccc1)c1ccccc1 do in these assays?
ID4 binder: inactive; p53 PUMA act: 96.6

Results for CC(Oc1ccccc1F)C(=O)Nc1ccccc1[N+](=O)[O-] (centres undefined) ?
ID4 binder: inactive; p53 PUMA act: 57.3

What do the screens show for `Nc1nc(SCC(=O)N2CCc3ccccc32)n[nH]1`?
ID4 binder: inactive; p53 PUMA act: inactive

How did CC(=O)Nc1ccc(OCC(O)CNC2CCCC2)cc1 (centres undefined) do in these assays?
ID4 binder: inactive; p53 PUMA act: inactive

Results for O=C(NC(Cc1ccc(O)cc1)C(=O)O)c1ccccc1 (centres undefined) ?
ID4 binder: active; p53 PUMA act: inactive

How did COc1ccc(Cl)cc1NC(=O)CSc1nnc(-c2cc3cc(Br)ccc3o2)n1C do in these assays?
ID4 binder: inactive; p53 PUMA act: 51.8

Results for COC(=O)c1c(NC(=S)Nc2ccc(S(=O)(=O)N3CCOCC3)cc2)sc2c1CCC(C)C2 (centres undefined) ?
ID4 binder: inactive; p53 PUMA act: inactive

What do the screens show for `CCOc1ccc(OCCSc2nc(C)cc(=O)[nH]2)cc1`?
ID4 binder: inactive; p53 PUMA act: inactive

What do the screens show for `Cc1[nH]c2ccc(CN3C(=O)c4ccccc4C3=O)cc2c1C`?
ID4 binder: inactive; p53 PUMA act: inactive

Results for COc1ccccc1OCC(=O)Nc1cccc(-c2nc3ccccc3s2)c1 ?
ID4 binder: inactive; p53 PUMA act: 66.8

How did O=C(Nc1ccccc1C(=O)OCc1cccc(C(=O)c2ccccc2)c1)c1ccccc1 do in these assays?
ID4 binder: inactive; p53 PUMA act: inactive

How did N#Cc1ccc(/C=C/C(=O)NCc2ccccc2)cc1 do in these assays?
ID4 binder: inactive; p53 PUMA act: inactive

How did O=C(O)CCNC(=O)c1ccccc1 do in these assays?
ID4 binder: inactive

How did COc1cccc(S(=O)(=O)N(C)C[C@H]2Oc3ncc(-c4cccc(C(=O)N(C)C)c4)cc3C(=O)N([C@H](C)CO)C[C@@H]2C)c1 do in these assays?
ID4 binder: active; p53 PUMA act: inactive

What do the screens show for `C[C@@H]1CN([C@@H](C)CO)C(=O)c2cc(-c3ccncc3)cnc2O[C@H]1CN(C)C`?
ID4 binder: active

How did O=C(c1cc(C2CC2)[nH]n1)n1ccnc1 do in these assays?
ID4 binder: inactive; p53 PUMA act: inactive

How did COC(=O)C[C@@H]1C(C(=O)O)=CO[C@@H](O[C@@H]2O[C@H](CO)[C@@H](O)[C@H](O)[C@H]2O)/C1=C\COC(=O)/C=C/c1ccccc1 do in these assays?
ID4 binder: inactive; p53 PUMA act: inactive

How did COc1ccccc1OCC(=O)Nc1cccc(-c2nnc(-c3ccco3)o2)c1 do in these assays?
ID4 binder: inactive; p53 PUMA act: 62.2

What do the screens show for `CNC[C@@H]1Oc2c(NC(=O)Nc3ccc4c(c3)OCO4)cccc2C(=O)N([C@@H](C)CO)C[C@H]1C`?
p53 PUMA act: inactive

How did N#Cc1ccc(Oc2ccc(C(=O)OCc3cccc(C(=O)c4ccccc4)c3)cc2)cc1C#N do in these assays?
ID4 binder: inactive; p53 PUMA act: inactive

What do the screens show for `O=S(=O)(NC1CCN(Cc2ccc(OCCO)cc2)CC1)c1cccc2cccnc12`?
ID4 binder: inactive

Results for COc1ccc([N+](=O)[O-])cc1NC(=O)COc1ccc(C(C)(C)C)cc1Br ?
ID4 binder: inactive; p53 PUMA act: inactive

Results for COc1ccc(-n2c(CCn3c4ccccc4c4ccccc43)n[nH]c2=S)cc1 ?
ID4 binder: inactive; p53 PUMA act: inactive

How did CC(Oc1ccc(Cl)cc1Cl)C(=O)Nc1cccc(-c2nc3ccccc3o2)c1 (centres undefined) do in these assays?
ID4 binder: inactive; p53 PUMA act: inactive

How did Cc1ccc(S(=O)(=O)N2C(=O)CCC2C(=O)Nc2cccc3c2CCCC3)cc1 (centres undefined) do in these assays?
ID4 binder: inactive; p53 PUMA act: inactive

Results for C=C(C(=O)O)C1C(OC(=O)/C(=C/CO)CO)CC(C)(O)C2CC(OC(C)=O)C(C)=CC12 (centres undefined) ?
ID4 binder: inactive; p53 PUMA act: inactive

What do the screens show for `Cc1ncc([N+](=O)[O-])n1CC(=O)N(C)c1ccccc1`?
ID4 binder: inactive; p53 PUMA act: inactive

What do the screens show for `Cc1cccc(-c2nc3cc(NC(=O)COc4ccc([N+](=O)[O-])cc4)ccc3o2)c1`?
ID4 binder: inactive; p53 PUMA act: inactive

What do the screens show for `CS(=O)(=O)N1CCN(C(=S)NCc2ccco2)CC1`?
ID4 binder: inactive; p53 PUMA act: inactive

Results for COc1cc(C(F)(F)F)cc(C(F)(F)F)c1C(=O)N1CCC(C(=O)c2ccc(Cl)cc2)CC1 ?
ID4 binder: inactive; p53 PUMA act: inactive

What do the screens show for `O=C(CCCN1C(=O)c2ccccc2C1=O)Nc1ccc(Br)cc1F`?
ID4 binder: inactive; p53 PUMA act: inactive

How did Cc1ccc2oc(-c3cccc(NC(=O)COc4ccc(Cl)cc4)c3C)nc2c1 do in these assays?
ID4 binder: inactive; p53 PUMA act: 65.8

What do the screens show for `COc1ccc(-c2cc(=O)c3c(O)cc(O[C@@H]4O[C@H](C(=O)O)[C@@H](O)[C@H](O)[C@H]4O)cc3o2)cc1`?
ID4 binder: inactive

What do the screens show for `Cc1c(Cl)cccc1NC(=O)CSc1nnc(-c2ccc([N+](=O)[O-])cc2)n1C`?
ID4 binder: inactive; p53 PUMA act: inactive

How did COc1cc(O)cc2occ(-c3ccc(O)cc3)c(=O)c12 do in these assays?
ID4 binder: inactive; p53 PUMA act: inactive

How did O=S(=O)(c1cccc2cccnc12)N1CCN(Cc2ccc(OCCO)cc2)CC1 do in these assays?
ID4 binder: active
